PubChem BioAssay AID504908 (NMMLSC, 2011)
Several values for one entry are separate records, joined by “and”; a condition that tells them apart may be missing. Equal entries are not always repeated. Screen size: about 1,300 compounds; about 25 (2%) were called active.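 How the source made its calls: active means inhibition above a set limit, roughly 3 SD of non-fluorescent compound noise (cut at about 38% in these data); inactive means inhibition at or below that limit.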 A selection follows.

What follows are compounds tested against AP-2 complex subunit beta (Homo sapiens) (UniProt P63010) (assay: inhibitors of arrestin peptide binding to AP2, confirmation, biochemical, cherry pick 1, flow cytometry beads (AID 504908;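 further: loss of bead fluorescence from 50 nM FITC arrestin peptide bound to appendage; 0% = negative control wells and 100% = excess unlabelled arrestin peptide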)). Conditions: GST-AP2 beads, FITC arrestin peptide binding, at 10 µM, active compounds read high, GST-fused beta2-adaptin appendage, R879A mutant.
Chain of AP-2 complex subunit beta (Homo sapiens) (P63010 whole entry, looked up, the tested form may be a part, one chain of several): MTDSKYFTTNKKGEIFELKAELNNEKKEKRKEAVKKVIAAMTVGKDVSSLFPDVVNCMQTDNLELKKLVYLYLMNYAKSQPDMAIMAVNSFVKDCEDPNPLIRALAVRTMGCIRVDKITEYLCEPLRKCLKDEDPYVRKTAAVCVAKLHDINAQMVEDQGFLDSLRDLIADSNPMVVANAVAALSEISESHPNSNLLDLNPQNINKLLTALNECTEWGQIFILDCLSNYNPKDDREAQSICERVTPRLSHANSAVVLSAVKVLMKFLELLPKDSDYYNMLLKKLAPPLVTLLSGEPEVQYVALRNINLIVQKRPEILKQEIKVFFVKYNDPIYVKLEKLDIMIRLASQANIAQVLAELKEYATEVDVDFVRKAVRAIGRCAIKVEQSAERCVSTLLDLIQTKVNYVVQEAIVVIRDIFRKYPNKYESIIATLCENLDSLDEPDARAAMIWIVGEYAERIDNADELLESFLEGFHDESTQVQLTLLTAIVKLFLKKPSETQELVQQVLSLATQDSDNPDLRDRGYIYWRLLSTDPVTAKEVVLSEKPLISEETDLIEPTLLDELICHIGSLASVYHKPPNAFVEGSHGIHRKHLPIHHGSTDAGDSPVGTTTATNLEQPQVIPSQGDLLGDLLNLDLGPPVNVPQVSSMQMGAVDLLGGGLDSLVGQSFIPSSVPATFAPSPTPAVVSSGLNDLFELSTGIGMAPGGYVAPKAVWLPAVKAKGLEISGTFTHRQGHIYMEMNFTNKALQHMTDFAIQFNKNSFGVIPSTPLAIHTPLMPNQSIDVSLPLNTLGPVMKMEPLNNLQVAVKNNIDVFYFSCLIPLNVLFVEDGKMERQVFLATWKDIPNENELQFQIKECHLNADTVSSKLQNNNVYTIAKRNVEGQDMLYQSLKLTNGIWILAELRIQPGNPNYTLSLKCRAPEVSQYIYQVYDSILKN

inhibition, inactive:
CN(C(=O)COC(=O)c1cc(=O)[nH]c2ccccc12)C1CCCCC1 -1.7%, Cc1ccc(CN2C(=O)CCC2C(=O)NCCCN2CCCCC2C)cc1 (centres undefined) 10.8%, CC(NC(=O)c1cc2cc(Cl)ccc2oc1=N)c1ccccc1 (centres undefined) -6.34%, COC(=O)c1cc(NC(=O)c2nn(C)c(=O)c3ccccc23)cc(C(=O)OC)c1 -5.22%, COc1ccc(CCNc2ncnc3c2nnn3Cc2ccccc2)cc1 -10.5%, CCn1c(=O)n(CC)c2cc(N3CCCC3)c(NC(=O)c3ccccc3Br)cc21 -0.2%, CC(NCCc1ccc(S(N)(=O)=O)cc1)C(=O)NCc1ccccc1 (centres undefined) 5.93%, O=C(C1CCCO1)N1CCN(S(=O)(=O)c2ccc(Br)cc2)CC1 (centres undefined) -1.61%, Cc1ccc(CNC(=O)C2CC(=O)N(C3CCCCCCC3)C2)cc1 (centres undefined) -8.23%, Cc1ccc(S(=O)(=O)N2CCCCC2)cc1NC(=O)c1cccnc1 -9.09%, NC(=O)C1CCN(C(=O)CC2C(=O)NCCN2Cc2cccc(Oc3ccccc3)c2)CC1 (centres undefined) 0.55%, CCCc1ccc(-c2csc(NC(=O)Cc3cccs3)n2)cc1 8.55%, Cc1cccc(Nc2ccccc2C(=O)NCc2ccco2)c1C 6.33%, Cc1ccc(S(=O)(=O)N2CCN(C(=O)c3ccccc3-c3nc4ccccc4s3)CC2)c(C)c1 15.9%, COc1cc2c(cc1NC(=O)COC(=O)/C=C/c1ccccc1)oc1ccccc12 -9.67%, Cc1ccc(Nc2ccc(C(N)=O)cc2[N+](=O)[O-])cc1 -3.07%, CC(C)C[C@H](NC(=O)N1CCn2c1nc1ccccc12)C(=O)NC1CC1 9.68%, Cc1ccc(C)c(NC(=S)NNC(=S)Nc2ccc(C(C)C)cc2)c1 -5%, Cc1cccc(C)c1NC(=O)C(Cl)C(=O)c1ccccc1 (centres undefined) 8.36%, CC(C)c1nnc(NC(=O)CCC(=O)N2CCN(c3cccc(Cl)c3)CC2)s1 1.25%, Cc1cccc(NC(=S)NC(=O)c2ccc(Br)o2)c1 -4.95%, CC(=O)NCCNC(=O)c1cc(-c2cccc3ccccc23)nc2ccccc12 -1.13%, CCOC(=O)N1CCN(C(=O)CNC(=O)Cc2ccc(Cl)cc2)CC1 -12.2%, Brc1ccccc1C1Nc2cccc3cccc(c23)N1 14.3%, O=C(NCc1ccco1)c1ccc(CS(=O)(=O)Cc2ccc(F)cc2)o1 3.68%, CCOc1ccc(C(=O)NC2CCN(CC(=O)NCc3cccs3)CC2)cc1 -3.4%, Cc1ccc(S(=O)(=O)/N=C(/Nc2ccccn2)c2ccc(Cl)cc2)cc1 13.7%, CC(Oc1ccccc1)C(=O)NN1Cc2ccccc2C1=N (centres undefined) -3.2%, Cn1c(=O)c([N+](=O)[O-])c(Oc2ccccc2)c2ccccc21 2.7%, CCC(C(=O)OC)n1cnc2c(oc3ccccc32)c1=O (centres undefined) -3.46%, CN(C)c1ccc(NC(=O)c2ccncc2)c2ccccc12 -3.42%, COc1ccc(/C=C2\SC(=S)N(CCC(=O)Nc3ccccn3)C2=O)cc1OC 17.1%, CCC(=O)Nc1nc2ccccc2n1Cc1ccccc1C -4.23%, O=C(NCC1(N2CCCCC2)CCCCC1)c1cccc(S(=O)(=O)Nc2ccccc2Cl)c1 -1.26%, COC(=O)C1CC2=C(CC(C)(C)CC2=O)N(c2ccccc2)C1=O (centres undefined) -13.1%, CN1C(=O)/C(=C/c2ccco2)SC1=Nc1cccc(C(=O)O)c1 9.02%, Cc1cc(C(=O)Nc2ccc(C)c(S(=O)(=O)N3CCOCC3)c2)c2ccccc2n1 7.91%, COc1cccc(-n2c(SCC(=O)c3c[nH]c4ccccc34)nc3ccccc3c2=O)c1 11.3%, Cc1cc(C)cc(Oc2nc3c(C)cccn3c(=O)c2/C=C(\C#N)C(=O)NC2CCS(=O)(=O)C2)c1 (centres undefined) 7.24%, Cc1ccc(C2(C)NC(=O)N(CC(=O)Nc3ccccc3C(=O)N3CCCCC3)C2=O)cc1 (centres undefined) 0.91%, Cc1cc(C(=O)OCC(=O)c2c(N)n(C)c(=O)n(C)c2=O)c(C)o1 -0.6% and 1.98%, NS(=O)(=O)c1ccc2nc(NC(=O)C3=COCCO3)sc2c1 3.87%, C/C(=N\Nc1ccc([N+](=O)[O-])cc1)c1ccc(-n2nncc2C(C)(C)C)cc1 -0.82%, COc1cc2c(cc1OC)CN(C(=O)c1cc(=O)c3ccccc3o1)CC2 -9.22%, Cc1ccc(OCCCCc2c(C)n[nH]c2C)cc1 4.8%, COCCNC(=O)Nc1ccc2nc(-c3ccco3)c(-c3ccco3)nc2c1 34%, Cc1ccc(OCCCC(=O)Nc2ccc3c(c2)OCCO3)cc1 -5.58%, Cc1ccc(Cl)cc1-c1ccc(/C=N/n2cnnc2)o1 -9.15%, CC(C)(C)c1ccc(C(=O)NCCn2c(N)c(C#N)c3nc4ccccc4nc32)cc1 6.81%, Cn1c(=O)c2c(nc(N/N=C/c3cccs3)n2Cc2ccc(Br)cc2)n(C)c1=O 1.14%, CC(CN1CCCCC1)OC(=O)c1ccccc1Cl (centres undefined) 7.67%, CCOc1ccc(-c2nnc(-c3ccco3)o2)cc1 11.9%, O=c1[nH]c2ccccc2n2c(-c3ccccc3)nnc12 20.4%, O=C(c1ccc(S(=O)(=O)NCc2ccco2)cc1)N1CCN(c2ccccc2)CC1 1.61%
